Mtb FBA inh = inhibitors of M. tuberculosis fructose-bisphosphate aldolase | P9WQA3 | actives 2.3% (n = 360,000) | purified M. tuberculosis FBA, fluorescence read-out | inhibition, % at 1 µM
Mtb betalactam = beta-lactam sensitization of Mtb H37Rv | M. tuberculosis H37Rv growth with meropenem, percent inhibition | inhibition, % at 25 µM | actives 0.27% (n = 330,000); call rule not given here;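 note: growth measured after seven days incubation then overnight dye step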
UGM FP inh = inhibitors of M. tuberculosis UDP-galactopyranose mutase; P9WIQ1; purified UGM, fluorescence polarization probe displacement; inhibition, % at 10 µM; actives 0.06% (n = 320,000); in the data active = inhibition above about 10%, passing the limit was not always enough
Rv3671c inh = Rv3671c (M. tuberculosis) protease inhibition. P9WHR9. inhibition, % at 5.96 µM. actives 0.048% (n = 320,000). AID 2606; in the data active = inhibition above about 38%;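 note: extracellular domain of Rv3671c used as enzyme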
Target sequence (P9WHR9 whole entry, looked up, the tested form may be a part): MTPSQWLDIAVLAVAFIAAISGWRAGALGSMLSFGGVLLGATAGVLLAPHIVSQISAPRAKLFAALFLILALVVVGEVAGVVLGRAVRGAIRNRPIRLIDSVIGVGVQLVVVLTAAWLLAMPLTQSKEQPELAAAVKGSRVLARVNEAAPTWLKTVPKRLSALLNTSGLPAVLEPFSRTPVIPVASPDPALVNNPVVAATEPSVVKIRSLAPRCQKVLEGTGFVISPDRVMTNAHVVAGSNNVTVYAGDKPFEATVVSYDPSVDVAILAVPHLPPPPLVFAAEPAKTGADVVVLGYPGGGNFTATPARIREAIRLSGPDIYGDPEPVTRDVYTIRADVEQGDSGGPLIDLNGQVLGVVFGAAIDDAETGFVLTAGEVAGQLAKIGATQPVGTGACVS
GDH-TPI counter-1 = inhibits GDH-TPI coupling enzymes, artifact for Mtb FBA screen. GDH-TPI coupled enzyme counterscreen, NADH absorbance. inhibition, % at 4.8 µM. actives 1.2% (n = 360,000); in the data active = inhibition above about 30%
PriA SSB inh = K. pneumoniae PriA-SSBct interaction inhibition. AlphaScreen SSBct-PriA binding, biotinylated peptide. inhibition, % at 33 µM. actives 0.6% (n = 430,000); in the data active = inhibition mostly above about 37%, no sharp cut-off; inactive = mostly below about 20%
Mtb FBA confirm = confirmation of M. tuberculosis fructose-bisphosphate aldolase inhibitors; AID 651616; shares compounds with Mtb FBA inh; actives 78% (n = 5,600); inhibition, % at 1 µM; purified M. tuberculosis FBA, fluorescence read-out
GDH-TPI counter-2 = counter-screen for M. tuberculosis FBA inhibitors: GDH-TPI coupled enzyme inhibition | shares compounds with Mtb FBA inh | GDH-TPI coupled enzyme counterscreen, fluorescence | inhibition, % at 1 µM | actives 81% (n = 5,600); in the data active = inhibition above about 10%
A number is an active result; – = inactive; ? = inconclusive; · = not tested or not shown; + = active, no number. Shown are actives, neighbours in structure and some others; about 3.2% of the full set was active somewhere. Cut-off read from the data, not from the text of the source, unless noted: active = inhibition above about 27%; inactive = the rest.

SMILES	Mtb FBA inh	Mtb betalactam	UGM FP inh	Rv3671c inh	GDH-TPI counter-1	PriA SSB inh	Mtb FBA confirm	GDH-TPI counter-2
COc1ccc(C=NNC(=O)c2c([N+](=O)[O-])c(C)nn2C)cc1	·	·	·	·	·	–	·	·
COc1cc(C(=O)N/N=C\c2ccc(Br)o2)cc(OC)c1OC	·	·	·	·	·	–	·	·
CC(=O)c1ccc(OCC(=O)NCc2sc(-c3ccccc3F)nc2C)cc1	·	·	·	·	·	–	·	·
COc1ccc(CC(=O)Nc2ccc3c(c2)C(=O)N(CCC(=O)O)C3=O)cc1	–	–	–	–	–	–	·	·
N#Cc1nc(-c2ccc(F)cc2)oc1NCCN1CCOCC1	46	–	–	–	–	–	81	62
COc1ccc(CNC(=O)NCC2CCN(C(=O)c3ccoc3)CC2)cc1OC	·	·	·	·	·	–	·	·
Cc1cnc(NC(=O)[C@@H]2CSCCC(=O)N2)s1	·	·	·	·	·	–	·	·
Cc1cccc(Oc2nc3ccccn3c(=O)c2/C=C(\C#N)C(=O)NC2CCS(=O)(=O)C2)c1 (stereo not drawn)	–	–	–	–	–	–	·	·
CCC1CC2(C)NC(=O)c3c(sc4c3CC(C)(C)OC4)N2C1=O (stereo not drawn)	39	·	·	·	–	–	175	112
Cc1nn(C(C)C)c(C)c1S(=O)(=O)N1CCC(n2c(=O)[nH]c3ccccc3c2=O)CC1	·	·	·	·	·	–	·	·
CCCN1CCC2(CC1)C(C#N)=C(N)Oc1c2sc2nc(C)cc(C)c12	–	–	–	–	–	–	·	·
CCCC(=O)Nc1ccc(-c2nc3cc(C)c(C)cc3o2)cc1	87	–	–	–	–	–	40	40
COCc1cc(=O)n2[nH]c(C)nc2n1	–	?	–	–	–	–	·	·
COc1ccccc1NC(N)=Nc1nc(C)cc(C)n1	·	·	·	·	·	–	·	·
COC(=O)Nc1nnc(-c2ccc(OC)cc2)s1	43.2	–	–	–	–	–	58.2	56.2
C/C(=N/NS(=O)(=O)c1cccc([N+](=O)[O-])c1)c1c[nH]c2ccccc12	–	–	–	–	–	·	·	·
O=C(Cc1nc(-c2ccncc2)n[nH]1)NCCc1cccs1	·	·	·	·	·	–	·	·
O=S(=O)(c1ccccc1F)N1CCN(Cc2cc3c(cc2O)OCO3)CC1	–	–	–	–	–	–	·	·
CC(=O)Nc1cc(-c2ccccc2Cl)cn2c(-c3ccc(S(C)(=O)=O)cc3)cnc12	41.5	·	·	·	–	·	+	182.6
Cc1[nH]nc2c1-c1nc3ccccc3nc1C(C)(C)C2	38	–	–	–	–	–	–	18
COCc1cc(=O)[nH]c(N=C(N)Nc2c(F)cccc2F)n1	·	·	·	·	·	–	·	·
CCC(c1nnc(SCC(=O)NC2CCCCC2)n1Cc1ccccc1)N(C)C (stereo not drawn)	43	–	–	–	–	–	+	153
CCOC(=O)C1CCN(C(=O)c2cnn3c(C)cc(C)nc23)CC1	35.3	–	–	–	–	–	76.0	55.2
O=C(Nc1ccccc1F)c1cc(C2CCN(C(=O)CN3CCOC3=O)CC2)[nH]n1	·	·	·	·	·	–	·	·
CN(C)c1ncccc1-c1nc2ccccc2s1	30	–	–	–	–	–	31	17
SMILES	Mtb FBA inh	Mtb betalactam	UGM FP inh	Rv3671c inh	GDH-TPI counter-1	PriA SSB inh	Mtb FBA confirm	GDH-TPI counter-2
CCC(C)(C)NC(=S)Nc1ccc(-c2nc3ccc(C)cc3s2)cc1	92	–	–	–	–	–	–	–
C=CCn1c(=O)[nH]c2cc(C(=O)N3CCN(c4cccc(Cl)c4)CC3)ccc2c1=O	–	–	–	–	–	–	·	·
c1ccc2c(c1)Oc1cccc3cccc-2c13	28	–	–	–	–	–	86	81
O=c1c2ccccc2oc2cc(Br)ccc12	–	·	·	·	–	–	·	·
COC(=O)c1cc(COc2ccc3c(c2)oc(=O)c2ccccc23)c(C)o1	32	–	–	–	–	–	107	81
Cc1nccn1-c1ncc(NC(=O)c2ccco2)cn1	·	·	·	·	·	–	·	·
COc1ccc(-c2coc3cc(O)c(OC)cc3c2=O)cc1	44	–	–	–	34	–	84	54
O=C(N/N=C/C=C/c1ccccc1)NC1CCCCC1	68.1	–	–	–	–	·	167.4	145.3
CCc1cc(=O)oc2c(C)c(OCC(=O)N3CCC(C(=O)O)CC3)ccc12	37.7	–	–	–	–	–	–	–
Cc1csc(NC(=O)c2ccccc2O)n1	66	–	–	–	–	–	99	85
CC1(C(=O)NCc2cccc(Cl)c2)Cc2c(-c3ccccc3)ccnc2O1 (stereo not drawn)	–	·	·	·	–	·	·	·

Assay outcomes (PubChem)
